From the supplement of paper PMC9254222
Over roughly 1,100 compounds, “Renilla luciferase signal (cell health) relative to plate median” has its median near 0.97; the highest 2% begin near 1.6. The entries come from a sample that favours the highest values as a whole.

System: HEK293T (UBE3A T485A transfected, BAR Wnt reporter)
Experiment: Renilla luciferase signal (cell health) relative to plate median (fold (linear ratio)); higher = higher Renilla signal
Details: 24 h
How it was run: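 Each value averages four biological replicates in HEK293T cells grown at 4500 cells/well in DMEM with 10% FBS at 37°C and 5% CO2. The cells were transfected with a BAR firefly luciferase Wnt reporter, TK-Renilla and an expression plasmid, then four hours later robotically treated with the chemicals at 0.01–100 uM for 24 h. Dual-Glo luciferase signals were median-centred per plate, with the firefly/Renilla ratio reported as Wnt activity and raw Renilla as cell health.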

| SMILES | Renilla luciferase signal (concentration: 0.01 uM) | Renilla luciferase signal (concentration: 0.1 uM) | Renilla luciferase signal (concentration: 1 uM) | Renilla luciferase signal (concentration: 10 uM) | Renilla luciferase signal (concentration: 100 uM) |
| --- | --- | --- | --- | --- | --- |
| CN1C2CC(OC(=O)C(CO)c3ccccc3)CC1C1OC12 (configuration not stated) [Scopolamine] | 0.78 | 0.722 | 0.931 | 0.834 | 1.62 |
| COc1ccc(O)c(C(C)(C)C)c1 [2-tert-Butyl-4-methoxyphenol] |  | 0.947 | 0.971 | 1.22 | 1.03 |
| CCCCCCCCc1ccc(O)cc1 [4-Octylphenol] |  | 1.09 | 1.1 | 1.3 | 0.803 |
| Nc1nc(N)nc(NC2CC2)n1 [Cyromazine] | 1.1 | 0.889 | 0.95 | 1.05 | 1.86 |
| CCC(C)c1ccc(O)cc1 (configuration not stated) [4-(Butan-2-yl)phenol] |  | 1.03 | 1.04 | 0.967 | 1.21 |
| NS(=O)(=O)C(F)(F)C(F)(F)C(F)(F)C(F)(F)C(F)(F)C(F)(F)C(F)(F)C(F)(F)F |  | 0.448 | 0.567 | 0.447 | 0.0943 |
| CN=C=S [Methyl isothiocyanate] | 0.842 | 0.902 | 0.962 | 1.06 | 1.71 |
| O=[N+]([O-])/N=C1\NCCN1Cc1ccc(Cl)nc1 [Imidacloprid] | 0.993 | 1.11 | 0.934 | 0.949 | 1.15 |
| CC(C)(C)OOC(C)(C)C [Di-tert-butyl peroxide] |  | 1.07 | 0.922 | 1.09 | 1.12 |
| CCC(=O)C(CC(C)N(C)C)(c1ccccc1)c1ccccc1.Cl (configuration not stated) [Methadone hydrochloride] |  | 1.01 | 1.01 | 1.07 | 0.142 |
| CN/C(=N\[N+](=O)[O-])NCc1cnc(Cl)s1 [Clothianidin] | 0.978 | 0.964 | 0.897 | 1.05 | 1.48 |
| CCOP(=S)(Oc1cnc(C(C)(C)C)nc1)OC(C)C (configuration not stated) [Tebupirimfos] | 1.07 | 1.22 | 1.16 | 1.08 | 1.4 |
| CCOc1ccc(C(C)(C)COCc2cccc(Oc3ccccc3)c2)cc1 [Etofenprox] |  | 1.01 | 1.12 | 0.95 | 1.14 |
| Nc1cc(Cl)cc(C(=O)O)c1Cl [Chloramben] |  | 1.02 | 1.02 | 1.18 | 1.64 |
| O=C(NC(=O)c1c(F)cccc1F)Nc1ccc(OC(F)(F)C(F)OC(F)(F)F)c(Cl)c1 (configuration not stated) [Novaluron] | 1.08 | 0.982 | 0.998 | 0.935 | 1.48 |
| COc1ccc(-c2ccccc2)cc1NNC(=O)OC(C)C [Bifenazate] | 1.24 | 1.21 | 1.11 | 1.06 | 0.851 |
| Cc1cc(Cl)ccc1OCC(=O)O | 1.11 | 1.19 | 1.09 | 1.12 | 1.34 |
| CSC1=N[C@@](C)(c2ccccc2)C(=O)N1Nc1ccccc1 [Fenamidone] | 0.641 | 0.774 | 0.785 | 0.525 | 0.165 |
| C[C@@H]1C[C@@H]([C@H](O)CC2CC(=O)NC(=O)C2)C(=O)[C@@H](C)C1 [Cycloheximide] |  | 0.674 | 0.0448 | 0.0298 | 0.0285 |
| O=C(O)C(F)(F)C(F)(F)C(F)(F)C(F)(F)C(F)(F)C(F)(F)C(F)(F)C(F)(F)C(F)(F)C(F)(F)F [Perfluoroundecanoic acid] |  | 0.861 | 0.837 | 0.868 | 0.248 |
| Cc1cccc(N)c1N [2,3-Diaminotoluene] |  | 0.728 | 0.75 | 0.772 | 0.198 |

| SMILES | Renilla luciferase signal (concentration: 0.01 uM) | Renilla luciferase signal (concentration: 0.1 uM) | Renilla luciferase signal (concentration: 1 uM) | Renilla luciferase signal (concentration: 10 uM) | Renilla luciferase signal (concentration: 100 uM) |
| --- | --- | --- | --- | --- | --- |
| O=C(O)C(F)(F)C(F)(F)C(F)(F)C(F)(F)C(F)(F)F |  | 0.973 | 0.941 | 0.896 | 0.93 |
| C#CCN1C(=O)COc2cc(F)c(N3C(=O)C4=C(CCCC4)C3=O)cc21 [Flumioxazin] | 1.13 | 1.14 | 0.954 | 1.11 | 0.949 |
| COP(=S)(OC)Oc1nc(Cl)c(Cl)cc1Cl [Chlorpyrifos-methyl] | 1.5 | 1.18 | 1.01 | 1.04 | 0.838 |
| Nc1ccc(Cc2ccc(N)cc2)cc1 [4,4'-Methylenedianiline] |  | 0.803 | 0.812 | 0.825 | 0.725 |
| O=C(O)COc1ccc(Cl)cc1Cl [2,4-Dichlorophenoxyacetic acid] | 1.31 | 1 | 0.995 | 1.02 | 1.69 |
| CCCSP(=O)(OCC)SCCC [Ethoprop] | 1.13 | 0.976 | 1.08 | 1.1 | 1.86 |
| O=[N+]([O-])c1ccc(Oc2ccc(Cl)cc2Cl)cc1 [Nitrofen] |  | 1.06 | 1.17 | 1.05 | 1.69 |
| CCNc1nc(Cl)nc(NC(C)C)n1 [Atrazine] | 0.72 | 0.693 | 0.877 | 0.729 | 1.18 |
| CCCCC(CC)COC(=O)c1ccc(C(=O)OCC(CC)CCCC)c(C(=O)OCC(CC)CCCC)c1 (configuration not stated) [Tris(2-ethylhexyl) trimellitate] |  | 0.879 | 0.991 | 0.972 | 1.2 |
| CCOC(=O)C(O)(c1ccc(Cl)cc1)c1ccc(Cl)cc1 [Chlorobenzilate] |  | 0.927 | 0.837 | 0.929 | 1.26 |
| O=C(Nc1ccccc1)c1ccccc1I [Benodanil] |  | 0.942 | 0.924 | 0.913 | 0.739 |
| CN(C)C(=O)Nc1cccc(C(F)(F)F)c1 [Fluometuron] | 1.01 | 0.858 | 0.955 | 0.915 | 1.74 |
| Oc1ccccc1-c1ccccc1 [2-Phenylphenol] | 1.08 | 1.08 | 0.948 | 1.01 | 0.987 |
| CCOc1nc(F)cc2nc(S(=O)(=O)Nc3c(Cl)cccc3Cl)nn12 [Diclosulam] | 0.684 | 0.741 | 1.03 | 0.878 | 0.911 |
| Clc1cc(Cl)c(Cl)cc1Cl [1,2,4,5-Tetrachlorobenzene] |  | 0.579 | 0.572 | 0.454 | 0.504 |
| CC1(c2ccc(Oc3ccccc3)cc2)OC(=O)N(Nc2ccccc2)C1=O (configuration not stated) [Famoxadone] | 1.07 | 1.08 | 1.07 | 0.383 | 1.15 |
| COCc1cnc(C2=NC(C)(C(C)C)C(=O)N2)c(C(=O)O)c1 (configuration not stated) [Imazamox] | 0.649 | 0.799 | 0.965 | 0.977 | 2.3 |
| CCCN(CCC)c1c([N+](=O)[O-])cc(S(N)(=O)=O)cc1[N+](=O)[O-] [Oryzalin] | 1.08 | 0.918 | 0.931 | 0.876 | 0.99 |
| COc1cc2c(c(OC)c1OC)-c1ccc(OC)c(=O)cc1[C@@H](NC(C)=O)CC2 [Colchicine] |  | 0.0537 | 0.036 | 0.0452 | 0.0414 |
| CCCCN(CC)c1c([N+](=O)[O-])cc(C(F)(F)F)cc1[N+](=O)[O-] [Benfluralin] | 1.12 | 0.838 | 0.99 | 0.917 | 1.31 |
| CN(C)C(=S)[S-].[Na+] [Sodium dimethyldithiocarbamate] |  | 0.974 | 1.07 | 0.874 | 1.06 |

| SMILES | Renilla luciferase signal (concentration: 0.01 uM) | Renilla luciferase signal (concentration: 0.1 uM) | Renilla luciferase signal (concentration: 1 uM) | Renilla luciferase signal (concentration: 10 uM) | Renilla luciferase signal (concentration: 100 uM) |
| --- | --- | --- | --- | --- | --- |
| CNC(=O)ON=CC(C)(C)SC [Aldicarb] | 1.1 | 0.924 | 0.97 | 0.918 | 1.72 |
| C=CC(=O)OCCCCCC(C)C [Isooctyl acrylate] |  | 0.895 | 0.841 | 0.931 | 1.07 |
| Nc1c(Cl)c(Cl)nc(C(=O)O)c1Cl [Picloram] | 1.22 | 0.925 | 1.11 | 1.09 | 1.33 |
| O=C(O)C(F)(F)C(F)(F)C(F)(F)C(F)(F)C(F)(F)C(F)(F)C(F)(F)F | 0.983 | 0.781 | 0.834 | 0.9 | 1.9 |
| Clc1ccccc1Cl [1,2-Dichlorobenzene] |  | 1.14 | 0.945 | 1.05 | 1.27 |
| O=C(Nc1ccc2[nH]ccc2c1)c1cc2cc(F)ccc2n1Cc1cccc(F)c1 |  | 1.07 | 1.02 | 0.543 | 0.0428 |
| Cc1ccc(N=C=O)cc1N=C=O [Toluene-2,4-diisocyanate] |  | 0.891 | 0.94 | 1.08 | 0.677 |
| CCN(CC)c1ccccc1 [N,N-Diethylaniline] |  | 1.07 | 1.06 | 1.09 | 1.47 |
| ClC(Cl)=C(c1ccc(Cl)cc1)c1ccc(Cl)cc1 |  | 0.978 | 1.09 | 1.13 | 1.33 |
| C1=CCCC=CCCC=CCC1 [1,5,9-Cyclododecatriene] |  | 0.691 | 0.775 | 0.813 | 1.02 |
| O=C(O)CCCOc1ccc(Cl)cc1Cl | 1.02 | 0.895 | 0.898 | 0.957 | 1.44 |
| Nc1c(Cl)c(F)nc(OCC(=O)O)c1Cl [Fluroxypyr] | 1.01 | 1.05 | 0.92 | 1.02 | 1.09 |
| CCOP(=S)(OCC)SCn1c(=O)oc2cc(Cl)ccc21 [Phosalone] | 0.915 | 1.15 | 1.1 | 1.11 | 0.931 |
| CNC(=O)Oc1ccccc1OC(C)C [Propoxur] | 0.908 | 0.899 | 0.869 | 0.843 | 1.18 |
| CNC(=O)ON=C(C)SC [Methomyl] | 0.945 | 0.951 | 1.1 | 1.04 | 1.25 |
| Clc1ccc(C(c2ccc(Cl)cc2)C(Cl)(Cl)Cl)cc1 |  | 0.841 | 0.863 | 0.92 | 0.995 |
| COc1nn(CSP(=S)(OC)OC)c(=O)s1 [Methidathion] | 0.805 | 0.65 | 0.845 | 0.715 | 0.562 |
| CCCN(CCC)c1c([N+](=O)[O-])cc(C(F)(F)F)cc1[N+](=O)[O-] [Trifluralin] | 1.09 | 1.16 | 1.12 | 1.13 | 1.59 |
| CCOC1Oc2ccc(OS(C)(=O)=O)cc2C1(C)C (configuration not stated) [Ethofumesate] | 0.946 | 1.07 | 0.964 | 0.843 | 1.01 |
| O=C(O)c1cc(Oc2ccc(C(F)(F)F)cc2Cl)ccc1[N+](=O)[O-] [Acifluorfen] | 1.17 | 1.25 | 0.942 | 1.02 | 1.67 |
| CN(C)c1nc(=O)n(C2CCCCC2)c(=O)n1C [Hexazinone] | 0.842 | 0.839 | 0.85 | 0.916 | 1.2 |
